G9a block: qHTS Assay for Inhibitors of Histone Lysine Methyltransferase G9a. Histone-lysine N-methyltransferase EHMT2 (Homo sapiens), Q96KQ7. G9a H3K9 monomethylation, AlphaScreen, 2 h. Potency, µM (highest dose often 102 µM), for inactives: at the highest dose activity, negative = inhibition, most hits filed as inhibitors. 8.8% of 350,000 active. AID 504332, 2011; also: % is scaled to controls: 0 for no effect and ±100 for the full control effect; nearly all actives have a fitted effect of over 75% in size
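G9a (20 nM) was preincubated 15 min with compound, then reacted 2 h at room temperature with 500 nM biotin-H3K9 peptide and 20 µM SAM. Monomethyl-H3K9 detected by AlphaScreen using anti-H3K9me1 antibody.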
BAZ2B inh: qHTS Assay for Inhibitors of BAZ2B; Potency, µM (titrated, usually from 114 µM), for the others: at the top dose activity change, negative = inhibition, usual class: inhibitors; AlphaScreen BAZ2B-H3K14Ac peptide displacement; 4.4% of 360,000 active; AID 504333, 2011; also: % is scaled to controls: 0 for no effect and ±100 for the full control effect; nearly all actives have a fitted effect of over 60% in size
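Compounds, titrated to a top concentration of 110 uM, were incubated 30 min at room temperature with preformed BAZ2B/acetyl-K14 H3 peptide complex (50 nM each). Proximity signal was measured by AlphaScreen after 20 min with beads.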
L3MBTL1 block: qHTS Assay for the Inhibitors of L3MBTL1; Lethal(3)malignant brain tumor-like protein 1 (Homo sapiens), Q9Y468; AlphaScreen L3MBTL1–H3K9me1 peptide binding; Potency, µM (doses to about 57.1 µM), without a hit: top-dose activity, negative = inhibition, hits mostly inhibitors; 0.66% of 230,000 active; AID 485360, 2010; also: % is scaled to controls: 0 for no effect and ±100 for the full control effect; nearly all actives have a fitted effect of over 60% in size
Target sequence (Q9Y468 whole entry, looked up): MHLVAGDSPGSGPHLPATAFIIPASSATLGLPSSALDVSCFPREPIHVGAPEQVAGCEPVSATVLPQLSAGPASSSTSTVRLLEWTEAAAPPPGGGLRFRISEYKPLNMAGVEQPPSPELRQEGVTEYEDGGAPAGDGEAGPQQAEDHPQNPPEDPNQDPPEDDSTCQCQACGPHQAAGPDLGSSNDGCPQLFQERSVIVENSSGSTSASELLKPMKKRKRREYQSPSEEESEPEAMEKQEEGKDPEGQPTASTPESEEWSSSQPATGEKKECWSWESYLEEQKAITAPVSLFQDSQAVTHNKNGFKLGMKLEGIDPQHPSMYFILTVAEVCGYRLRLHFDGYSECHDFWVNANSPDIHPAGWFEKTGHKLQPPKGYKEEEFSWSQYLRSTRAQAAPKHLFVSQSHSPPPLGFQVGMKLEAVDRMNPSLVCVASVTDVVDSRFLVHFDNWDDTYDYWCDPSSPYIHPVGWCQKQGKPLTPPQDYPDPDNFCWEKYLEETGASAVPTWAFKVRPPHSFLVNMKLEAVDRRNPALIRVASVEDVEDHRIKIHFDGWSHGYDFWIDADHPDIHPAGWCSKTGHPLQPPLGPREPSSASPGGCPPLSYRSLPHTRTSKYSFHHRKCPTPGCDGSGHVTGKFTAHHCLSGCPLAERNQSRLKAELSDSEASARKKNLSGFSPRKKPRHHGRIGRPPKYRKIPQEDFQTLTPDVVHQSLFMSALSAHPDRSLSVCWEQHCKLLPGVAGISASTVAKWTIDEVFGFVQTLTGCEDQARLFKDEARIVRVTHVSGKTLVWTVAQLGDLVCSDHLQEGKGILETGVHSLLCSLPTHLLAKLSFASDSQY
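Read-out is AlphaScreen signal from streptavidin donor and nickel chelate acceptor beads (10 ug/mL final each) bridging L3MBTL1 (50 nM) and biotinylated K9-monomethylated H3(1-15) peptide (75 nM), after 30 min compound exposure at room temperature.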
HP1b chromo inh: HTS for Inhibitors of HP1-beta Chromodomain Interactions with Methylated Histone Tails | Chromobox protein homolog 1 (Homo sapiens), P83916 | AlphaScreen HP1-beta / biotin-H3K9me3 peptide binding | Potency, µM (doses to about 114 µM), for inactives: top-dose activity change, negative = inhibition, hits mostly inhibitors | 0.56% of 390,000 active | AID 540317, 2011; also: nearly all actives have a fitted effect of over 70% in size
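HP1-beta protein (50 nM final) preincubated 30 min at room temperature with biotinylated H3(1-18)K9me3 peptide (50 nM) in PBS pH 7.4, 0.01% Tween-20, then compound added for 30 min. AlphaScreen streptavidin donor/nickel chelate acceptor beads (10 ug/mL final), 30 min dark, luminescence read.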
Sfp PPTase inh: qHTS Assay for Inhibitors of Bacillus subtilis Sfp phosphopantetheinyl transferase (PPTase); 4'-phosphopantetheinyl transferase ffp (Bacillus subtilis), Q9F4F7; AID 1490, 2009; Potency, µM, for the others: largest response in the series, negative = inhibition, hits mostly inhibitors; 3.5% of 310,000 active; Biochemical Sfp PPTase activity, qHTS;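 also: the enzyme is Sfp with the accession as filed and its product quenches rhodamine fluorescence; 0% = enzyme reaction without inhibitor and -100% = no enzyme wells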
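Fluorescence-quenching assay: 15 nM Sfp-PPTase preincubated 15 min at room temperature with compound, then 5 uM rhodamine-CoA and 12.5 uM BHQ-2-labelled YbbR peptide added. Fluorescence (ex 525/em 598 nm) read at start and after 30 min; difference gives rate.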
JMJD2A Tudor: qHTS Assay for Inhibitors of JMJD2A-Tudor Domain | Lysine-specific demethylase 4A (Homo sapiens), O75164 | AlphaScreen JMJD2A-Tudor / H3K4me3 peptide binding | Potency, µM (doses to about 114 µM), without a hit: at the top dose activity change, negative = inhibition, actives largely listed as inhibitors | 4.4% of 390,000 active; also: % is scaled to controls: 0 for no effect and ±100 for the full control effect; nearly all actives have a fitted effect of over 50% in size
Active calls of the source: *; ? = inconclusive; . = no result given; ! = not confirmed by another sample; [ ] = remark or other dose. This is a sample that favours compounds with a hit; in the whole collection about 12% have one here. Calls follow the shape of the dose curve; as a rule, active = well fitted curve in the direction sought with a large enough effect; inconclusive = small, poorly fitted or top-dose-only effect, or another doubt; inactive = no such curve, though single readings can be large; an effect the other way counts as inactive or inconclusive. Potency is read from the fitted curve at half-maximal effect.

SMILES | G9a block | BAZ2B inh | L3MBTL1 block | HP1b chromo inh | Sfp PPTase inh | JMJD2A Tudor
O=C(CSc1ccc2nnc(-c3ccc(Cl)cc3)n2n1)N1CCCc2ccccc21 | 32µM* | 27% | 28% | 25% | -6% | -21%
O=C1CC(c2nc(-c3ccc(Cl)cc3)no2)CN1c1ccc2c(c1)OCCO2 (stereo not drawn) | 8%[59 µM] | -6% | . | 7% | . | -12%
CC1CCN(C(=O)c2[nH]cnc2C(=O)N2CCN(c3ccccc3)CC2)CC1 | -5%[0.501 µM] | -3% | -1% | 41% | . | -2%
Cc1nc(-c2ccccc2)sc1-c1ccc(SCC(=O)Nc2ccc(F)cc2F)nn1 | 4%[59 µM] | -5% | . | 53% | . | 5%
O=C(CNC(=O)c1ccccc1F)OCc1nc2ccccc2s1 | 0% | -2% | -1% | 45% | 10% | 5%
Cc1ccc(NC(=S)Nc2ccc3nc(-c4ccccn4)c(-c4ccccn4)nc3c2)cc1C | 7.9µM* | ? | -11% | -23% | -18% | ?
COc1ccc(-n2c(CNC(=O)c3cc(OC)c(OC)c(OC)c3)n[nH]c2=S)cc1 | 8.9µM* | ? | 1% | 32% | -13% | 7.1µM*
O=c1c2ccccc2ncn1CCCCOc1ccc(Br)cc1 | . | 6% | 3% | 68% | 2% | 6%
Nc1ncc(-c2ccc([N+](=O)[O-])cc2)cn1 | 3% | -6% | 10% | 24% | -6% | -13%
COc1ccc(/C=N/N(C)c2cc(=O)n(C)c(=O)[nH]2)cc1OC | 40µM* | 79µM* | -2% | 28% | 8% | -17%
C[N+](C)(C)CCOC(=O)C1(c2ccccc2)CCCC1 | 3.5µM* | 1% | . | ? | 14% | -29%[11.4 µM]
O=C(COc1ccccc1)Nc1ccc(S(=O)(=O)NCc2ccco2)cc1 | 50µM* | ? | -11% | -15% | -7% | 50µM*
COc1cccc2c1C(=O)c1c(O)c3c(c(O)c1C2=O)C[C@@](O)(C(=O)CO)C[C@@H]3OC1C[C@@H](N)[C@H](O)[C@H](C)O1 (stereo partly drawn) | 14µM* | . | . | . | ? | .
CCN1C(=C(C#N)C#N)C=Cc2ccccc21 | -5% | -10% | -6% | 17% | 16% | -19%
Cn1cc(Cl)c(C(=O)NC(=S)Nc2sc3c(c2C#N)CCCCC3)n1 | 21%[59 µM] | -30% | -6% | -24% | ? | -32%
CC(/C=C1\SC(=S)N(c2ccc(C(=O)O)cc2)C1=O)=C\c1ccccc1 | 32µM* | 22µM* | . | ? | -13% | 45µM*
CC1CCCCN1C(=O)Cc1ccc(Cl)cc1 (stereo not drawn) | 9%[59 µM] | -6% | 0% | 20% | 3% | -21%
COC(=O)c1c(NC(=O)CN(C)CC(=O)Nc2ccc(C)cc2)sc2c1CCC(C)C2 (stereo not drawn) | -12%[59 µM] | -1% | 1% | 31% | . | -8%
Cc1ccc(C(=O)Nc2nnc(-c3ccncc3)o2)cc1 | 2% | 56µM* | ? | 50% | 5% | -14%
CSc1ccccc1OCc1cc(C(=O)N(C)Cc2ccc3nsnc3c2)no1 | . | 2% | . | 21% | -2% | -17%
COc1ccc2ccc(O)c(CN(C)CC(=O)Nc3ccccc3C(F)(F)F)c2c1 | 7.9µM* | -13% | . | -20% | -9% | ?
Cc1ccc(N=Nc2ccc(N)cc2C)c(S(N)(=O)=O)c1 | 20µM* | 50µM* | -8% | ? | ? | 8.9µM*
COc1ccc2[nH]cc(CCNc3cc(-c4c(C)noc4C)ncn3)c2c1 | 44%[0.501 µM] | . | . | . | -18% | .
O=[N+]([O-])c1ccc(C23CC4CC(CC(O)(C4)C2)C3)cc1 | -3%[59 µM] | -21% | . | . | 14% | .
Cc1ccc(OCC(=O)OC2CCCN(C)C2)cc1 (stereo not drawn) | 1%[0.501 µM] | -4% | 14% | 32% | -2% | ?
SMILES | G9a block | BAZ2B inh | L3MBTL1 block | HP1b chromo inh | Sfp PPTase inh | JMJD2A Tudor
Cc1ccc(C)c(S(=O)(=O)N2CCN(C(=O)c3cccnc3)CC2)c1 | 95% | 7% | . | 70% | 10% | 0%
CC(C)(C)c1cc(=O)n2[nH]c(N)nc2n1 | . | 56µM* | -9% | 28% | ? | ?
O=C(O)CN1C(=O)/C(=C/C=C/c2ccccc2)SC1=S | ? | ? | 11% | -12% | -43% | -35%
CCN1CCN(c2nc(NCCO)c3ccccc3n2)CC1 | 40µM* | -11% | -7% | 23% | -3% | -12%
CCN(CC)C(=O)c1sc2c(c1C)c(=O)n(-c1ccc(C)c(C)c1)c(=O)n2Cc1cc(=O)n2c(C)cccc2n1 | 2%[59 µM] | -4% | . | 49% | . | -1%
CCN(CC)CCOC(=O)c1ccc(NC(=O)CCn2c(=O)oc3ccccc32)cc1 | -6%[59 µM] | -3% | . | 35% | . | -6%
CCN(CC)C(=O)C1CCCN(Cc2cccc(F)c2)C1 (stereo not drawn) | ? | ? | 4% | -46% | -19% | 3.2µM*
COCCCNC(=O)Cn1c(=O)n(-c2ccc(C)cc2)c(=O)c2c1c1cc(C)ccc1n2C | 4%[59 µM] | -2% | . | 6% | . | -13%
Cc1cccc(NCc2ccccc2)c1 | 6% | -11% | 0% | 23% | 3% | -4%[11.4 µM]
CCC1CCCCN1C(=O)CSc1n[nH]c(-c2ccccc2Cl)n1 (stereo not drawn) | -36%[59 µM] | 0% | . | 23%[57 µM] | . | -6%
O=C(CCC1N=C2c3ccccc3N=C(SCc3ccccc3Cl)N2C1=O)NCCc1ccccc1 (stereo not drawn) | ? | 24% | . | 77% | . | -4%
CCOC(=O)N1CCN(S(=O)(=O)CCNC(=O)c2cccc(OC)c2)CC1 | 50µM* | -1% | 0% | 22% | . | 0%
COc1cc(C)c(CN2CCC(Cc3ccccc3)CC2)cc1C | . | 56µM* | 2% | -19% | -24% | 28µM*
CCOC(=O)C1=C(C)N=c2s/c(=C\c3cccn3C)c(=O)n2C1c1cccc(OC)c1OC (stereo not drawn) | ? | ? | -5% | -29% | 16µM* | ?
CN(C)S(=O)(=O)c1cc(NC(=O)CN2CCc3ccccc32)ccc1Cl | 16µM* | -15% | . | 1% | -27% | -17%
O=C(NCc1ccco1)c1cccnc1-c1nc2ccccc2s1 | ? | -34% | -7% | ? | 22µM* | 79µM*
O=C(CSc1nnnn1C1CCCCC1)Nc1ccccc1N1CCOCC1 | 35µM* | -27% | 0% | 31% | -1% | -10%
CCN(CC(=O)Nc1ccc2c(c1)OCCO2)Cc1cc(=O)n2ccsc2n1 | 11% | -5% | . | 23% | -16% | 3%

Assay outcomes as filed in PubChem.
